Source: PubChem BioAssay
D3 antag – qHTS of D3 Dopamine Receptor Antagonist: qHTS; D(3) dopamine receptor (Homo sapiens), P35462; D3R cells, DiscoveRx beta-arrestin luminescence, antagonist mode; active compounds read low; max response, negative = inhibition, %; 2.5% of 360,000 active; AID 652054, 2013; in the data active = max response below about -50%; inconclusive = no clear call, values can overlap the other calls; also: % is scaled to controls: 0 for no effect and ±100 for the full control effect
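Cells expressing the human receptor were seeded at 1500 cells/well, incubated overnight at 37 degrees C in 5% CO2, then exposed to library compounds with dopamine controls for 90 minutes at 37 degrees C before luminescent detection.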
D1 PAM – Potentiators of Human D1 Dopamine Receptor: qHTS; 0.036% of 360,000 active; potentiation, % at 10 µM; AID 504651, 2011; HEK293 TREx D1 cells, calcium flux, dopamine EC20 potentiation; in the data active = potentiation above about 30%; also: 0% is about no effect
Target sequence (P21728 whole entry, looked up): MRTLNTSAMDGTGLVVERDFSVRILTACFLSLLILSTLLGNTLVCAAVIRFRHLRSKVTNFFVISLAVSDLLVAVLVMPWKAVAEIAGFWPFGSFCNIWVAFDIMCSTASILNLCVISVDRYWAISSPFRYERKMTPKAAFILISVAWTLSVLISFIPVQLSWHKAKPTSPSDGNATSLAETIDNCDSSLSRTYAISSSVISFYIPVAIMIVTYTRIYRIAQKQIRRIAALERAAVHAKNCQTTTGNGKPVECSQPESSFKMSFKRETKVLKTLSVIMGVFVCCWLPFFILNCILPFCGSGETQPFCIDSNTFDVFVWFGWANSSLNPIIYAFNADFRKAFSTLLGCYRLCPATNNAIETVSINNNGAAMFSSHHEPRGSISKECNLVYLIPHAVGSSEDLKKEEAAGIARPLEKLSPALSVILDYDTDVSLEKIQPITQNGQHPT
DRD3 agonist – qHTS of D3 Dopamine Receptor Agonist: qHTS; D(3) dopamine receptor (Homo sapiens), P35462; D3R DiscoveRx beta-arrestin cells, luminescence, 90 min; max activation, %; 0.58% of 410,000 active; in the data active = max activation above about 30%; also: 0% is about no effect
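Cells at 1500/well, incubated overnight, then treated with pinned compounds (dopamine as control) for 90 min at 37 degrees C. DiscoveRx reagent added for 30 - 60 minutes at room temperature; luminescence read.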
D1 agonist – Allosteric Agonists of the Human D1 Dopamine Receptor: qHTS; D(1A) dopamine receptor (Homo sapiens), P21728; HEK293 T-REx D1 cells, calcium flux, agonist mode; activation, % at 2 µM; 1% of 360,000 active; in the data active = activation above about 30%; also: 0% is about no effect
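Inducible HEK293 T-REx D1 cells, force-coupled to calcium signalling, were plated at 4000 cells/well with tetracycline and held overnight at 30 C. After no-wash calcium dye loading, compound-evoked calcium rise over 180 s flagged agonists.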
D1 antagonist – Antagonist of Human D 1 Dopamine Receptor: qHTS. 3.2% of 360,000 active. D(1A) dopamine receptor (Homo sapiens), P21728. activity change, negative = inhibition, % at 10 µM. HEK293 TREx D1 cells, calcium flux, dopamine EC80; active compounds read low; in the data active = activity change below about -30%; also: % is scaled to controls: 0 for no effect and ±100 for the full control effect
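Calcium flux readout: force-coupled, inducible Hek293 Trex D1 line, cells induced overnight at 30 C with tetracycline, dye-loaded 30–90 min at RT. Antagonism scored against EC80 dopamine challenge given 180 s after compound.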
* marks the source's active call; other numbers are inactive results; u = inconclusive; x = not tested or not shown. In the library only some 6.1% were active in any assay of this set; here they are far more common.

SMILES	D3 antag	D1 PAM	DRD3 agonist	D1 agonist	D1 antagonist
Nc1cc(S(=O)(=O)N2CCOCC2)ccc1Oc1cccc(Br)c1	-17.9	-10.6	-2.1	11.7	-44.2*
COCCNCC#CCOc1ccc(OC)cc1	-6.1	-0.1	-10.9	1.7	-10.3
CC1Cc2ccccc2N1S(=O)(=O)c1cccc(C(=O)NCc2ccccn2)c1 (centres undefined)	-3.3	-3.2	0.2	0.5	-4.0
CC(=O)Nc1cncc(-c2cccc(C(=O)N3CCOCC3)c2)n1	0.0	x	-7.8	x	x
O=C(CNC(=O)c1ccccc1)NCCc1ccc(O)c(O)c1	x	-5.1	x	4.1	-38.8*
CCN(CC)C(=O)C1=C(C)N(Cc2ccc(OC)cc2)C(=O)C(CC(=O)NCCc2ccccn2)C1 (centres undefined)	5.8	x	-5.9	x	x
O=C(CCNS(=O)(=O)c1ccccc1)OCC(=O)c1ccc(Br)cc1	-2.5	-4.0	-0.9	14.2	-21.0
CC1CCc2sc(C(=O)NC3CCN(Cc4ccccc4)CC3)cc2C1 (centres undefined)	-95.3*	x	-18.5	37.5*	-16.3
CNc1ncnc2sc(-c3ccccc3)cc12	9.7	-3.9	-15.0	0.9	-37.6*
COc1cc(CC(=O)OCC(=O)NCC(C)C)cc(OC)c1OC	-1.1	-3.4	9.8	8.7	-32.5*
CCc1nn(CC(=O)NCCCN(CC)CC)c(=O)c2cc3occc3n12	x	0.2	-27.1	3.9	-4.8
COc1ccccc1CNc1nc(-c2cc(C)n(C)c2C)cs1	0.2	1.1	-10.5	3.9	-45.8*
CC(C)(C)n1nnnc1C(CCc1ccccc1)N1CCN(C/C=C/c2ccccc2)CC1 (centres undefined)	-90.7*	x	-4.8	x	x
CC1(C)Oc2ccc3ccc(=O)oc3c2/C(=C/NNC(N)=O)C1=O	-111.5*	-1.6	-35.2	-0.7	-1.6
N#Cc1nc(COc2ccc(-c3ccccc3)cc2)oc1NCCCN1CCOCC1	17.8	-10.1	-3.4	29.7	-29.6
OC(CN1CCN(c2cccc(Cl)c2)CC1)c1ccccc1 (centres undefined)	u	-9.1	21.1	4.3	-34.9*
COc1cc(CN2CCN(c3cccc(Cl)c3)CC2)cc(OC)c1OC	-71.4*	-6.0	-18.4	1.0	2.2
CCN(CC)S(=O)(=O)c1ccc(S(=O)(=O)NCC2CCCO2)cc1 (centres undefined)	-5.5	-9.3	-16.7	2.3	-20.3
CC1CCN(C(=O)c2cc3c(=O)n(C)c4ccccc4c3s2)CC1	x	-2.3	-9.7	1.8	-30.8*
O=C(NCCCn1ccnc1)/C(=C/c1ccc(Cl)cc1)NC(=O)c1ccccc1	3.0	x	-9.7	1.5	6.0
Cc1ccccc1OCC(=O)OCC(=O)c1ccc[nH]1	-0.4	-5.9	-2.6	2.1	-31.7*
CC(Oc1ccccc1)C(=O)Nc1ccc(C(=O)OCc2cc(=O)n3nc(C(C)C)sc3n2)cc1 (centres undefined)	x	-0.9	0.8	3.8	-13.1
Cc1ccc2cccc(NC(=O)c3ccc(-c4ccc(Cl)cc4Cl)o3)c2n1	x	-4.2	0.4	-0.5	-0.1
Cc1ccc(OCc2ccc(C(=O)NCC3CCCO3)cc2)cc1C (centres undefined)	-4.0	-9.1	-3.1	2.0	-4.1
COc1cc(Nc2cccc[n+]2C)cc(OC)c1OC	1.6	-1.4	-0.5	0.6	-5.5
SMILES	D3 antag	D1 PAM	DRD3 agonist	D1 agonist	D1 antagonist
CCOC(=O)C(Cc1ccc(OC)c([N+](=O)[O-])c1)NC(=O)CCC(=O)Nc1ccc(OC)cc1 (centres undefined)	0.0	-3.1	-0.2	1.1	6.3
CCCCCCNCc1ccc(Br)cc1	-66.1*	1.4	-34.2	11.6	0.1
CC1(c2nnc(-c3ccncc3)o2)CC(c2ccc(Cl)cc2)=NO1 (centres undefined)	17.1	x	5.1	x	x
Cc1ccccc1C(=O)Nc1cc(NC(=O)c2ccccc2C)cc(C(=O)O)c1	-2.5	-3.8	-0.7	7.0	-38.5*
CC(C)CN(CC(C)C)S(=O)(=O)c1ccc(C(=O)Nc2sc3c(c2C(N)=O)CCN(C(C)C)C3)cc1	x	-1.9	-8.8	53.9*	28.5
CCOC(=O)c1cnn(-c2ccccc2)c1-n1cccc1C(=O)C(=O)Nc1ccccc1	0.0	-3.7	3.2	2.4	-15.5
COc1ccc(NC(=O)Cn2c(=O)n(Cc3ccco3)c(=O)c3oc4ccccc4c32)cc1Cl	x	-3.5	-23.4	0.2	7.2
Cc1cccc(CCN2CCN=C2Nc2ccccc2)c1	-56.4*	-0.1	-45.7	46.1*	-39.8*
OCCC1CN(Cc2ccc(F)cc2Cl)CCN1CCc1ccccc1 (centres undefined)	-99.1*	-4.2	-17.6	6.1	5.9
COc1cccc(NC(=O)/C(C#N)=C/c2c(C)n(Cc3ccc(Cl)cc3)c3ccccc23)c1	x	-0.4	0.9	15.8	-13.9
CCC(C)[C@H]1COCCS(=O)(=O)N1Cc1ccccc1F (some centres undefined)	-1.3	-2.4	-13.8	0.6	2.3
COc1ccc2ccc3c(c2c1)N=C[C@]1(O3)N(C)c2ccccc2C1(C)C	-70.3*	-10.6	-2.1	-1.3	18.2
COc1cc2[nH]c(=O)n(CCCC(=O)N3CCN(c4cccc(C(F)(F)F)c4)CC3)c(=O)c2cc1OC	x	2.9	-8.1	0.5	-13.8
CCN(C(=O)COC(=O)C(c1ccccc1)c1ccccc1)c1c(N)n(Cc2ccccc2)c(=O)[nH]c1=O	0.8	x	-2.6	x	x
CC(C)CCN(C(=O)Cc1ccc(Cl)c(Cl)c1)c1c(N)n(Cc2ccccc2)c(=O)[nH]c1=O	-72.2*	-4.3	-13.5	5.6	4.1
O=C1CN(S(=O)(=O)c2cc(C(=O)O)ccc2Cl)c2ccccc2N1	-17.7	x	-12.2	7.4	-17.4
Oc1c(C(c2ccc(Cl)cc2)N2CCCC2)cc(Cl)c2cccnc12 (centres undefined)	-105.7*	2.9	-8.7	16.8	-20.2
O=c1cc(CSc2nc3ccccc3c(=O)[nH]2)c2ccc(O)cc2o1	12.4	-7.2	-10.5	1.3	-37.3*
CC/C(=N\Nc1ccccc1[N+](=O)[O-])c1ccc(O)cc1	-57.4*	-7.2	-11.5	2.2	-5.9
O=C(CSc1nccn1Cc1ccc(Cl)cc1)Nc1ccc2c(c1)OCO2	x	-3.6	-9.8	1.9	-20.4
CCCCn1nnnc1C(CCc1ccccc1)N1CCN(C/C=C/c2ccccc2)CC1 (centres undefined)	-57.8*	x	-13.4	x	x
